Measurements taken from PubChem BioAssay (NCI).
The panel holds about 83,000 compounds, 20% with a hit somewhere; the sample as a whole holds those more often.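 In brief: 96-well plates, 48 h treatment, single concentration, percent growth endpoint.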 Values without a mark were called inactive. The source made the active and inactive calls. How the source made its calls: active means growth percent below 10; inactive means the rest.

What was measured:
Test in all cases: NCI-60 one-dose screen, 48 h (100 = growth as untreated, 0 = no growth, -100 = all killed)
Details in all cases: 10 µM unless noted
[1] = tested on: NCI-H23 lung
[2] = tested on: NCI-H226 lung
[3] = tested on: NCI-H322M lung
[4] = tested on: HOP-62 NSCLC
[5] = tested on: NCI-H460 lung
[6] = tested on: HOP-92 NSCLC
[7] = tested on: NCI-H522 lung
[8] = tested on: A549/ATCC NSCLC
[9] = tested on: 786-0 renal
[10] = tested on: COLO 205 colon

| SMILES | growth [1] | growth [2] | growth [3] | growth [4] | growth [5] | growth [6] | growth [7] | growth [8] | growth [9] | growth [10] |
| --- | --- | --- | --- | --- | --- | --- | --- | --- | --- | --- |
| O=C1O[C@H]([C@H](O)CO)C(O)=C1O | 97.7% | 103% | 104% | 107% | 104% | 109% | 88.4% | 104% | 103% | 107% |
| NC1=CSC2=N/C(=C\c3ccc(Cl)cc3)C(=O)N12 | 72.6% | 80.3% | 95.7% | 83.5% | 62.1% | 69.5% | 33.8% | 74.2% | 81.4% | 90% |
| O=c1c(/C=C/c2ccco2)nnc(SCCN2CCOCC2)n1/N=C/c1ccc([N+](=O)[O-])cc1 | 91% | 85.5% | 113% | 101% | 103% | 90.5% | 86.5% | 99.4% | 95.2% | 112% |
| CN(C)CC(=O)Nc1ccc(Cn2nnc3c2C(=O)c2nnn(Cc4ccc(NC(=O)CN(C)C)cc4)c2C3=O)cc1 | -31.7% (active) | -56.2% (active) | -52.6% (active) | -67.4% (active) | -3.43% (active) | -53.8% (active) | -67% (active) | -59.8% (active) | -76.4% (active) | -80.4% (active) |
| NC(N)=Nc1ccc(S(=O)(=O)O)cc1 | 102% | 105% | 114% | 106% | 109% | 84.3% | 79.3% | 106% | 98.3% | 109% |
| COc1cc(C#N)cc(OC)c1OCCN(CCOc1c(OC)cc(C#N)cc1OC)S(=O)(=O)c1ccc(C)cc1 | 96% | 104% | 91.6% | 100% | 112% | 88.5% | 95.1% | 100% | 92.7% | 113% |
| COc1ccc(-c2cc(-c3ccc(N(C)C)cc3)nc(NC(=O)c3ccncc3)n2)cc1 | 91.8% | 82.6% | 87.8% | 103% | 99.7% | 62.8% | 90.7% | 93.7% | 97.1% | 111% |
| O=c1c2cccc3c(Nc4ccccn4)ccc(c32)c2nc3ccccc3n12 | 60.6% | 69.7% | 74.5% | 67.8% | 52.7% | 54.9% | 56.6% | 70.9% | 88.4% | 71% |
| COc1ccc2nc3cc(Cl)ccc3c(N3CCN(c4nccc(NCc5ccccc5)n4)CC3)c2c1 | 73.2% | 96.4% | 89.4% | 35.9% | 89.9% | 69.1% | -0.14% (active) | 78.3% | 79% | 82.1% |
| CC(C)(C)c1nn(-c2ccccc2)c2c1CC1(CN2Cc2ccc3c(c2)OCO3)C(=O)c2ccccc2C1=O | 106% | 110% | 107% | 97.3% | 112% | 97.2% | 141% | 79.4% | 98.4% | 108% |
| O=C1Nc2ccc(Br)cc2C12CC(c1ccccc1)=NN2 (stereo not given) | 58.7% | 57.3% | 35.2% | 51.6% | 18.1% | 58.2% | 20% | 31.6% | 46.8% | 30.5% |
| Nc1c(C(=O)Nc2ccccc2)sc2nc3c(cc12)CN(CCc1ccccc1)CC3 | 84.2% | 89.8% | 94.2% | 99.2% | 100% | 75.5% | 86.1% | 107% | 101% | 116% |
| Cn1c2c(Cl)c(Cl)ccc2c2ccn3c(=O)c4ccccc4nc3c21 | 89% | 90.8% | 90.9% | 68% | 104% | 92.7% | 84.8% | 108% | 99.2% | 100% |
| Nc1ccc(Nc2nccc(-c3ccc4ccccc4c3)n2)cc1 | 41.2% | 64% | 64.5% | 44.2% | 17.8% | 65.1% | 27.6% | 25.5% | 58.7% | 49.4% |
